Among the data in PubChem BioAssay (NCI) are growth values, retold here.

Molecules are shown by their SMILES. About 83,000 compounds went through this panel and 20% of them were active in at least one assay; those are over-represented in the sample as a whole.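 96-well plates, one dose, 48 hours. Percent growth reported; active if below 10.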 Values without a mark were called inactive. Active and inactive are the calls of the source.

The subject of this test is PC-3 prostate. Description: NCI-60 one-dose screen, 48 h (100 = growth as untreated, 0 = no growth, -100 = all killed). Conditions: 10 µM unless noted. How it is done:
Growth inhibition of the PC-3 human tumor cell line is measured as a screen for anti-cancer activity. Cells are grown in 96 well plates and exposed to the test compound for 48 hours. Compounds are tested at a single concentration, which is 10^-5 M for most compounds. The reported endpoint is percent growth (GI% or GIPRCNT), where numbers from 0 - 100% represent growth inhibition, and numbers from -100% - 0 represent cell death. For example, a value of 40 represents 60% growth inhibition. A value of 0 means no net growth occurred over the course of the experiment. A value of -40 indicates 40% of cells at the beginning of the experiment died by the end of the experiment. A value of -100 means all cells are dead at the end of the experiment.
NCI-60 Human Tumor Cell Lines Screen was performed using the standard one-dose NCI protocol, which is described in more detail at https://dtp.cancer.gov/discovery_development/nci-60/default.htm.
Compounds with GIPRCNT values below 10 were considered active. Activity score was based on GIPRCNT using the following formula: […]
Score is 0 for GIPRCNT values of 100 or above, 50 for GIPRCNT values of 0, and 100 for GIPRCNT values of -100.
Consider `O=C(NCCCNc1cc(-c2cn(-c3ccccc3)nc2-c2cccc(O)c2)ccn1)c1ccc(F)cc1`, for which the growth was 12.6%.

Regarding `COCCN(C(=O)c1ccc(F)cc1F)c1c(N)n(Cc2ccccc2)c(=O)[nH]c1=O`, the growth is 97.4%.

Turning to `CC(C)(C)c1ccc(/C=C/C(=O)Nc2ccc(O)cc2)cc1`, the growth was 59%.

With `O=C(NCCNc1cc(-c2cn(-c3ccccc3)nc2-c2cccc(O)c2)ccn1)Nc1ccccc1`, the growth was 45.7%.

For the compound `C=C1C(=O)O[C@H]2[C@H]1CC/C(COC(=O)C(=O)c1c[nH]c3ccccc13)=C\CC[C@@]1(C)O[C@@H]21`, the growth is -66.8% (active).

On to `COc1cccc(C(=O)NCCNc2cc(-c3cn(-c4ccccc4)nc3-c3cccc(OC)c3)ccn2)c1`, for which the growth was 25.4%.

Turning to `COc1ccc(/C=N/C2=C(C#N)C(c3ccc(OC)cc3)c3ccc4ccccc4c3O2)cc1` (stereo not given), the growth was 70%.

Take `Cc1cc(NCc2cc(Nc3ccnc4cc(Cl)ccc34)ccc2F)nc(N2CCCC2)n1`: the growth is 17.5%.

Turning to `O=[N+]([O-])c1ccc(OCCO)cc1`, the growth was 87.2%.

As to `O=C1/C(=C/c2ccccc2)CCc2nc3ccccc3c(/C=C/c3ccc(Cl)cc3)c21`, the growth was 79.6%.

For the compound `Cc1ccc2[nH]c(=O)c3c(c2c1)OC(N)=C(C#N)C31c2cc(Br)ccc2-c2ccc(Br)cc21`, the growth is 48.3%.

Take `CC1CC2Oc3ccc(Cl)cc3C(=O)N2O1` (stereo not given): the growth was 97.1%.

As for `CCCCCCCCCCN(CCCCCCCCCC)CC(=O)c1ccc2cc(Br)c3ccccc3c2c1`, the growth was -71.7% (active).

Consider `Cc1ccc(CCC(=O)Nc2ncc(Cc3cc(Cl)ccc3Cl)s2)o1`, for which the growth was 23.6%.

`COc1ccc(S(=O)(=O)NCCNc2nccc(-c3c(-c4cccc(F)c4)nc4sccn34)n2)cc1`: the growth is 29.4%.

Turning to `CC/C=C\CCC/C=C1/C(=O)C=C[C@@H]1C/C=C\CCCC(=O)O`, the growth is 57.6%.

Turning to `CS(=O)c1cccc(-c2ccc3nc(N)n(-c4ccc(C(F)(F)F)cc4)c(=O)c3c2)c1` (stereo not given), the growth is 83.5%.

In the case of `CC1CC(C(C)(C)C)C(=O)C(C(C)(C)C)C1` (stereo not given), the growth is 108%.

In the case of `C#Cc1cccc(NC(=O)c2ccc(NC(=O)CCl)cc2)c1`, the growth was -46.6% [8.25 µM] (active).

For `N#Cc1nc2c(S(=O)(=O)c3ccc(Cl)cc3)c(N)n(Nc3cccc(Cl)c3)c2nc1C#N`, the growth is -56.8% (active).

For `Cc1ccc(NCCN(C)C)c2c(=O)c3ccccc3sc12`, the growth is 36.2%.

In the case of `COc1ccc(-c2nc(SCCC(C)C)nc(N/N=C\c3ccccc3O)c2C#N)cc1`, the growth was 92.3%.

For the compound `CC(C)=C[C@@H]1c2c(c3ccccc3n(C)c2=O)O[C@H]2c3c(c4ccccc4n(C)c3=O)OC(C)(C)[C@@H]12`, the growth is 6.54% (active).

With `CCN(CC)CCN1CC(O)=C(c2nc(-c3ccc(Cl)cc3)cs2)C1=N`, the growth was 76%.

Regarding `COc1ccc(NC(=O)CSc2nc(C)c(C(C)=O)n2-c2ccc(Cl)cc2)cc1`, the growth is 96.3%.

With `Nc1ccc2c(c1)c(N)nn2C(=O)Nc1ccc(Cc2ccccc2)cc1`, the growth was 60.2%.

`CCN1C(=O)N(CC)C2C1NN=c1s/c(=C\c3cccs3)c(=O)n12` (stereo not given): the growth is 21.9%.

Regarding `CCCCCCCOc1c(OC)cc(C2CC(=O)Nc3c2c(C)nn3-c2nc3ccccc3[nH]2)cc1OC` (stereo not given), the growth was 12%.

Consider `Nc1cc2c3c(cccc3c1)C(=O)N(CCN1CCCC1)C2=O`, for which the growth is 40.8%.

With `Cc1cc(=O)oc2c1ccc1oc(C#N)c(C)c12`, the growth is 90.4%.

In the case of `COC(=O)[C@]12CC[C@@H](C)[C@H](C)[C@@H]1C1=CC[C@@H]3[C@@]4(C)C(C=O)=C[C@@](C)(CO)[C@@H]4[C@H](O)C[C@@]3(C)[C@]1(C)CC2`, the growth was -0.105% (active).

For `O=c1oc2ccccc2c(Cl)c1Cl`, the growth was 101%.

Take `CN(C)CC1=NC2SC=C(c3ccccc3)C2C(=O)N1CC#N` (stereo not given): the growth is 71.4%.

Take `Cc1nc2c(c(N3CCCc4ccccc43)n1)CCC2`: the growth was 12.8%.

In the case of `COc1ccc(C(=O)Nn2c(NCC(=O)N3c4ccccc4Sc4ccccc43)nnc2-c2ccc(O)cc2)cc1`, the growth is 97.6%.

On to `CC1O[C@@H](OC2[C@H](OC(=O)/C=C/c3ccc(O)c(O)c3)C(COC3O[C@H](C)C(O)C(O)[C@@H]3O)O[C@@H](OCCc3ccc(O)c(O)c3)[C@H]2O)[C@@H](O)C(O)[C@H]1O` (stereo not given in full), for which the growth is 99.9%.

With `CCc1ccccc1-n1c(-c2ccc(Cl)cc2)cc(-c2ccc(OC)cc2)c(C#N)c1=O`, the growth was 84.1%.

With `COc1ccc2c(c1)C(=O)/C(=C/c1ccc(OCC(=O)Nc3nccs3)cc1)O2`, the growth is -62% (active).

On to `COc1cccc(Nc2nccc(Nc3ccc4[nH]ncc4c3)n2)c1`, for which the growth was -81.2% (active).

As to `CCCCCCCCCCCCCCCCCC1=NCCN1CCOC1=C(Cl)C(=O)c2ccccc2C1=O`, the growth was 55.3%.
